The supplement of paper PMC3334620
In all, about 33,000 sequences were measured (“E-score (-0.5 to 0.5)”: median about -0.017, highest 2% from about 0.3 on). For the sample, the highest values were picked, then their nearest neighbours and some sequences at random.

biological target: T1, Sut1 (UniProt P53032); assay: PBM E-score (8-mer binding enrichment) (E-score (-0.5 to 0.5)); higher = stronger / more preferred TF binding; details: protein concentration: 200 nM; construct: GST-full length
T1 sequence: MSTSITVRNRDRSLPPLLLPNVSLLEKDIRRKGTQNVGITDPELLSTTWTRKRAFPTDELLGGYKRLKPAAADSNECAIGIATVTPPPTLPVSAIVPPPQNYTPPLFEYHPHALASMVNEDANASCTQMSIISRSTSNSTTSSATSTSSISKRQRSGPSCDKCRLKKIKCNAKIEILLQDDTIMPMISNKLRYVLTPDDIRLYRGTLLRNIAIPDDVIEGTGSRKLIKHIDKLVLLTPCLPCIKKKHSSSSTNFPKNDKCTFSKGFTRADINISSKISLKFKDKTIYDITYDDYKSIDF
Procedure: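 Universal 'all 10-mer' protein binding microarrays (Agilent AMADID 015681) probed with GST-tagged S. cerevisiae TFs (full-length or DBD) made by in vitro transcription/translation (PURExpress), about 100-200 nM. Bound TF was detected with fluorescent anti-GST. Each ungapped 8-mer (which stands for itself and its reverse complement) is scored by the PBM enrichment score (E-score), a modified Wilcoxon-Mann-Whitney statistic from -0.5 to +0.5, computed with the Universal PBM Analysis Suite. Scale: above 0.35 generally sequence-specific binding.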

Sequence	PBM E-score
TACTCCAA	-0.0372
CATGGCAG	-0.108
ACGCGGCC	-0.273
CCCCAGGC	-0.303
ATAAACTG	0.047
TCGGAAAA	0.372
AATATAGC	0.0924
ATTAACAC	0.302
AAAAATTC	0.235
CGGCTCAG	-0.117
ATGCCATC	0.0993
CTTCCGAA	0.233
ACGCATCA	-0.0138
GAAAGAAA	0.294
GGCTGGAC	-0.278
ATCCGTGA	-0.119
ACGGAGCC	0.219
ACCCTTAC	-0.129
GAATCGGA	0.376
TAACTTAA	0.246
CCCCGGAG	0.454
TACTGAGA	-0.055

Sequence	PBM E-score
ATTTAATA	0.265
TATGAGGA	-0.0297
AAAAGTCC	0.394
GAATCGGC	0.0753
AACCAGCT	-0.0518
CTCCGCAA	0.271
ATCCGTCA	0.0376
GATTGAAA	0.303
CCTCGACA	-0.288
ACCGGAAT	0.204
CCGGTCAG	-0.0559
GAAGATTA	0.109
AAGAGTTA	0.12
AGGATCGG	-0.00265
ACATCGCC	-0.112
TCACCGGA	0.397
AGACTTAC	-0.0551
CTATCCAA	0.057
ACGCCTCG	-0.115
AGCATATA	0.102
AGGGCTGA	-0.161
AGTTTTTA	0.175

Sequence	PBM E-score
AGAGGCTC	-0.103
CCTTAGGA	-0.0422
TATCCGAA	0.304
CACCGAGA	-0.0582
GTCCGAAA	0.447
ATAGTCCG	0.473
ACCATCGA	-0.151
CTGGATTA	0.0735
CTGGAGCC	-0.204
CCGGGTAA	0.136
CGGCGGTA	0.14
CGCCGGAC	0.275
GCTTCCGA	0.303
TGTCGGAA	0.218
AGCACGCG	0.0217
AGAGTTAC	-0.117
GGATTTCA	0.117
CTCGGAAC	0.182
ATTATTTA	0.347
GTAATTCA	0.182
CCTTGAAG	-0.0873
GCCCGCGA	-0.0595

Sequence	PBM E-score
AGATTTAA	0.00422
AGCCTACT	-0.134
TCCGAAGA	0.39
AGAAAAAG	0.138
AACGGAGC	0.231
GAAGATTC	0.171
AATATTAA	0.263
AAGAAAAT	0.257
ACCTTGCC	-0.0123
CCTGGTCA	-0.307
ATTGAATA	0.315
GCCGAAAA	0.263
TAATAATA	0.282
CCGAGTTC	0.0827
TGAACCCA	-0.00171
ATACGGAT	0.0822
CTCTTAAA	0.302
GTTATAAC	-0.0927
AATACGGA	0.286
TATACGGA	0.312
